The results in this text go back to PubChem BioAssay (EPA / NIEHS).

The nature of test [1]: ACEA_ER_80hr: ACEA Biosciences xCELLigence Real-Time Cell Analysis on Estrogen Receptor Agonism for Proliferation (AID 2282667; active = hit-call score of the fitted dose curve at least 0.9, where 1 is the maximum). As to conditions: T47D proliferation, impedance (xCELLigence), 80 h. The method, boiled down: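 T-47D cells monitored by electrical impedance (xCELLigence) with compound present throughout; 80 h timepoint, positive-direction fitting versus DMSO. Eight-point 1:4 dilutions from 100 uM final, duplicate plates.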

A short description of test [2]: APR_HepG2_CellCycleArrest_24hr: Apredica 24-hour HepG2 Assay for Cell Cycle Arrest (AID 2282905).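 Note: cell cycle arrest scored as ratio of 2N to 4N nuclear DNA content.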 As to conditions: imaging, actives raise or lower the signal. The method, boiled down: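 Cell cycle arrest is scored from nuclear DNA content measured by high-content imaging of Hoechst 33342-stained HepG2 cells following 24-hour treatment at ten concentrations up to 200 uM, with DMSO as baseline.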

Test [3] in a line: APR_HepG2_CellLoss_24hr: Apredica 24-hour HepG2 Assay for Cell Loss (AID 2282908). Particulars: high-content imaging. Put shortly: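 Cell number is quantified by fluorescence imaging of Hoechst 33342-stained nuclei following dosing at 0.39–200 uM in 0.5% DMSO. Curves are fitted in both directions from the DMSO baseline.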
Test [4] can be described thus: APR_HepG2_MicrotubuleCSK_24hr: Apredica 24-hour HepG2 Assay for Microtubule CSK Stabilty (AID 2282909). As to conditions: HepG2 microtubule cytoskeleton imaging, actives raise or lower the signal. Put shortly: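 Steps: dose HepG2 for 24 h (0.39–200 uM, 0.5% DMSO); fix 30 min in 3.7% formaldehyde at room temperature; permeabilize; stain alpha-tubulin 60 min; image microtubule cytoskeleton at 20x. Signal change fitted in both directions relative to DMSO.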

Test [5] can be described thus: APR_HepG2_MitoticArrest_24hr: Apredica 24-hour HepG2 Assay for Mitotic Arrest (AID 2282910). Particulars: high-content imaging, actives raise or lower the signal. Put shortly: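 HepG2 cells, 24 h exposure at 0.39-200 uM (10 concentrations, duplicate, 0.5% DMSO). Fixed, stained for phospho-histone H3 with Hoechst; imaged by high-content microscopy, bidirectional fit versus DMSO.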

Test [6] can be described thus: APR_HepG2_MitoMembPot_24hr: Apredica 24-hour HepG2 Assay for Mitochondrial Membrane Potential (AID 2282911). Particulars: imaging, actives raise or lower the signal. The method, boiled down: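 HepG2 cells exposed 24 h to 0.39–200 uM compounds in duplicate, 0.5% v/v DMSO final. MitoTracker Red CMXRos 250 nM loaded 30 min before formaldehyde fixation; high-content imaging at 20x, bidirectional fit versus DMSO.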

Test [7] is described as follows: APR_HepG2_p53Act_24hr: Apredica 24-hour HepG2 Assay for p53 Activation (AID 2282913).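 Note: p53 protein immunofluorescence averaged per cell in HepG2 with Hoechst nuclei.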 As to conditions: high-content imaging, actives raise or lower the signal. Put shortly:
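HepG2 cells exposed 24 h to compounds at 0.39–200 uM in duplicate, 0.5% v/v DMSO final; fixed, permeabilized, stained with anti-p53 antibody and Hoechst 33342; fluorescence imaging; bidirectional curve fit versus DMSO.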

Test [8] is described as follows: APR_HepG2_CellCycleArrest_72hr: Apredica 72-hour HepG2 Assay for Cell Cycle Arrest (AID 2282914). As to conditions: high-content imaging, actives raise or lower the signal. Put shortly: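 HepG2 cells exposed 72 h in duplicate to 0.39–200 uM compound, 0.5% DMSO final. Formaldehyde-fixed, Hoechst 33342-stained nuclei imaged at 20x, six fields per well; DNA content per valid cell quantified by cell-cycle image analysis, bidirectional fit versus DMSO.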

Test [9] in a line: APR_HepG2_CellLoss_72hr: Apredica 72-hour HepG2 Assay for Cell Loss (AID 2282915). As to conditions: high-content imaging. The method, boiled down:
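HepG2 cells exposed 72 h to compound at 0.39–200 uM (10 concentrations, duplicate) in 0.5% DMSO. Fixed with 3.7% formaldehyde and Hoechst 33342-stained. Imaged at 20x; nuclear count gives cell number, fitted bidirectionally versus DMSO.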

Test [10] can be described thus: APR_HepG2_P-H2AX_72hr: Apredica 72-hour HepG2 Assay for H2AX Phosphorylation (AID 2282916).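 Note: phospho-histone H2A.x immunostain intensity per cell marking DNA damage.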 As to conditions: imaging, actives raise or lower the signal. Put shortly: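 Following 72 hr treatment with 0.39–200 uM compound, HepG2 cells were formaldehyde-fixed, permeabilized and stained for phospho-H2A.x; signal was measured by high-content imaging and fitted bidirectionally against DMSO controls.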

Test [11] in a line: APR_HepG2_P-H2AX_24hr: Apredica 24-hour HepG2 Assay for H2AX Phosphorylation (AID 2282920). Particulars: high-content imaging, actives raise or lower the signal. The method, boiled down:
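HepG2 cells dosed 24 h at 0.39–200 uM (10 points, duplicate, 0.5% DMSO final). Formaldehyde-fixed and permeabilized, then immunostained for phospho-H2A.x with Hoechst. Fluorescence quantified by high-content imaging, fitted bidirectionally versus DMSO.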

Test [12] can be described thus: APR_HepG2_StressKinase_72hr: Apredica 72-hour HepG2 Assay for Stress Kinase (AID 2282921). Particulars: HepG2 stress kinase (phospho-c-Jun) imaging, actives raise or lower the signal. The method, boiled down:
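Fluorescence intensity of Cy3-tagged anti-phospho-c-Jun antibody, quantified per cell from Hoechst-defined nuclei across six images per well, served as the read-out following 72 h exposure (0.39–200 uM, 0.5% v/v DMSO).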

The nature of test [13]: APR_HepG2_StressKinase_24hr: Apredica 24-hour HepG2 Assay for Stress Kinase (AID 2282922). Particulars: HepG2 stress kinase (phospho-c-Jun) imaging, actives raise or lower the signal. The method, boiled down: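 HepG2 cells exposed 24 h to 0.39–200 uM compound in duplicate (0.5% v/v DMSO final). Cells fixed in 3.7% formaldehyde, permeabilized and immunostained for phospho-c-Jun; read by high-content fluorescence imaging, fitted bidirectionally against DMSO.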

Test [14] can be described thus: APR_HepG2_NuclearSize_72hr: Apredica 72-hour HepG2 Assay for Nuclear Size (AID 2282925). Particulars: high-content imaging, actives raise or lower the signal. Put shortly: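 HepG2 cells dosed 72 h at 0.39–200 uM (10 concentrations, duplicate) in 0.5% v/v DMSO final. Fixed, Hoechst 33342-stained nuclei imaged; nuclear diameter measured by automated image analysis. Bidirectional fit versus DMSO.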

Test [15] can be described thus: APR_HepG2_MitoMembPot_72hr: Apredica 72-hour HepG2 Assay for Mitochondrial Membrane Potential (AID 2282917). Particulars: imaging, actives raise or lower the signal. The method, boiled down: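 HepG2 cells dosed 72 hr with compound at 0.39–200 uM in duplicate, 0.5% v/v DMSO final. Mitochondria stained with 250 nM MitoTracker Red CMXRos for 30 min before formaldehyde fixation, imaged by high-content fluorescence; bidirectional fit versus DMSO.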

A short description of test [16]: APR_HepG2_MitoticArrest_72hr: Apredica 72-hour HepG2 Assay for Mitotic Arrest (AID 2282918). As to conditions: high-content imaging, actives raise or lower the signal. The method, boiled down:
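HepG2 cells treated 72 h at 0.39–200 uM, 0.5% DMSO final; formaldehyde-fixed, stained with Hoechst 33342 and phospho-histone H3 antibody, imaged by high-content fluorescence; bidirectional fit versus DMSO.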

Test [17] is described as follows: APR_HepG2_MicrotubuleCSK_72hr: Apredica 72-hour HepG2 Assay for Microtubule CSK Stabilty (AID 2282919). As to conditions: HepG2 microtubule cytoskeleton, high-content imaging, actives raise or lower the signal. The method, boiled down:
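HepG2 cells were exposed 72 hr to compound at 0.39–200 uM in duplicate (0.5% DMSO final), then fixed and permeabilized. Alpha-tubulin immunofluorescence was imaged by high-content microscopy, with bidirectional fitting against DMSO and taxol as positive control.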

Test [18] can be described thus: APR_HepG2_MitoMass_72hr: Apredica 72-hour HepG2 Assay for Mitochondrial Mass (AID 2282924).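 Note: MitoTracker Red CMXRos stain intensity per cell imaged as mitochondrial mass.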 Particulars: high-content imaging, actives raise or lower the signal. Put shortly: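 HepG2 cells dosed 72 hr at 0.39–200 uM (0.5% DMSO), in duplicate. MitoTracker Red CMXRos 250 nM loaded 30 min before formaldehyde fixation; high-content fluorescence imaging, bidirectional fit versus DMSO.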

Records with an inconclusive call do not appear. Calls of active or inactive are those of the source. Rule for the calls, unless noted: active = hit-call score of the fitted dose curve at least 0.9, where 1 is the maximum; inactive = score below 0.9.

In general, AC50 refers to the concentration at which the activity in the assay is half-maximal.

With `NNC(=O)c1ccncc1`, the call in test [1], in test [2], in [3], in [4], in test [5] and in [6] was inactive. Further, the compound was classed as inactive in test [7], in test [8], in test [9], in test [10], in test [11] and in test [12]. The outcome in [13] and in [14] was inactive.
As to `CC(C)CC(C)O` (stereo not drawn), the result in test [1], in test [2], in test [3], in test [4], in [5] and in test [6] was inactive. The result in [9], in test [10], in test [15], in test [16], in [17] and in test [11] was inactive. Besides, the outcome in test [12], in test [13], in test [18] and in [14] was inactive.
Take `Cc1ncc([C@@H](CCCCCCc2ccc3c(n2)NCCC3)CC(=O)O)cn1`: the outcome in [1], in test [2], in [3], in test [4], in test [6] and in [15] was inactive. The result in test [12], in test [13] and in test [18] was inactive. Besides, the AC50 was 39.2 nM (active) in test [5]; 944 nM (active) in [9]; 39.1 nM (active) in test [10]; 97.1 nM (active) in test [16]; 534 nM (active) in [17]; 45.9 nM (active) in test [11]. Further, in test [14], the AC50 was 39.8 nM (active).
As for `CCOc1ccc2[nH]cc(C(=O)NCc3ccccc3)c(=O)c2n1`, the AC50 in [1] was 69000 nM (active); in test [5], 104000 nM (active); in test [9], 106000 nM (active); in [10], 105000 nM (active); in test [16], 109000 nM (active). Also, the outcome in [2], in [3], in test [4], in test [6], in test [15] and in test [17] was inactive. For the same compound, the compound was classed as inactive in [11], in test [12], in test [13], in test [18] and in test [14].
Take `CC(=O)c1ccccc1`: the compound was called inactive in test [1], in [2], in test [3], in test [4], in test [5] and in test [6]. Besides, the outcome in test [7], in test [8], in test [9], in test [10], in test [15] and in test [16] was inactive. Moreover, the compound was called inactive in test [17], in test [11], in test [12], in test [13], in [18] and in [14].
For the compound `OCCOCCOCCO`, the result in test [1], in [2], in test [3], in [4], in [5] and in [6] was inactive. Further, the compound was called inactive in test [7], in [9], in test [10], in test [15], in [16] and in test [17]. Moreover, the outcome in test [11], in [12], in [13], in test [18] and in test [14] was inactive.
Regarding `CC1(C)C(=O)N(Cl)C(=O)N1Cl`, the outcome in [1], in [2], in test [3], in [4], in test [5] and in test [6] was inactive. For the same compound, the result in [7], in [9], in test [10], in [11], in [12] and in test [13] was inactive. In addition, the call in test [14] was inactive.
For the compound `CCCCCCCCCCCCCCCCOS(=O)(=O)O`, the result in test [1], in test [2], in test [3], in test [4], in test [5] and in test [6] was inactive. In addition, the call in test [7], in test [8], in test [9], in test [10], in [15] and in [16] was inactive. Besides, the result in test [17], in [11], in test [12], in test [13], in test [18] and in test [14] was inactive.
